According to PubChem BioAssay (NCATS):
Results filed as inconclusive are left out. Calls of active or inactive are those of the source. Unless noted, calls follow the shape of the dose curve; as a rule, active = well fitted curve in either direction with a large enough effect (not every such curve was filed as active); inconclusive = small, poorly fitted or top-dose-only effect, or another doubt; inactive = flat fitted curve, though single readings scatter.

Key:
[1] = AP1 Signaling Pathway (AID 357);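 also: ME-180 reporter cells stimulated with EGF at its EC50 level; % is scaled to controls: 0 for no effect and ±100 for the full control effect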
Procedure, shortened: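 AP-1-bla ME-180 cells, Opti-MEM + 0.5% dialyzed FBS, plated overnight 37 °C. Cpd titration + EC50 EGF, 5 h 37 °C. CCF4 2.5 h RT; ex 405, em 460/530 ratio → %activity, AC50.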

[2] = NFAT Signaling Pathway (AID 444); details: Jurkat NFAT-bla M1, carbachol, beta-lactamase ratio, 5 h;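 also: carbachol stimulus at about its EC50 of 1 µM final; % is scaled to controls: 0 for no effect and ±100 for the full control effect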
Procedure, shortened: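 Read-out: CCF4 FRET ratio (460 nm/530 nm) after 1 h RT dye loading, used for %activity and AC50 from titration series. Cells: Jurkat NFAT-β-lactamase/M1 line, treated with compound plus 1 uM carbachol for 5 h, 37 °C.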

[3] = Stat Signaling Pathway (AID 446);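 also: ME-180 cervical cancer cells given 40 pM IL-6 alongside compound; SIE-controlled beta-lactamase reporter measured as 460/530 nm FRET emission ratio; % is scaled to controls: 0 for no effect and ±100 for the full control effect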
Procedure, shortened: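 Normalization used AC90 stimulation (300 pM IL-6) and AC90 inhibition (125 nM pan-JAK inhibitor at 40 pM IL-6). The underlying signal is SIE-driven beta-lactamase in ME-180 cells after 5 h IL-6 exposure with compound.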

[4] = Cell Viability - BJ (AID 421; calls by dose curve;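 also: potency is read from the fitted curve at half-maximal effect; cells exposed to compound for 40 hours at 37 °C before readout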); details: BJ fibroblast viability, qHTS
Procedure, shortened: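 Normal human BJ foreskin fibroblasts, 1500/well in complete medium, treated 40 hr at 37 °C. Cellular ATP by CellTiter-Glo luminescence; normalized to DMSO and 100 uM tamoxifen, AC50 from Hill fit.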

[5] = Cell Viability - Jurkat (AID 426;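 active = dose-dependent loss of cell ATP signal giving a full or clear fitted curve, ranked by lower potency value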; also: potency is read from the fitted curve at half-maximal effect); details: qHTS
Procedure, shortened: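 Cytotoxicity was scored as loss of cellular ATP, measured by luciferase-based luminescence, in Jurkat clone E6-1 cells after 40 h compound treatment; tamoxifen and doxorubicin served as positive controls.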

[6] = Cell Viability - Hek293 (AID 427;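 active = compounds whose dose-response curve shows a full or clear partial loss of cell viability, called from curve shape rather than a numeric limit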;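 also: potency is read from the fitted curve at half-maximal effect; cells exposed to compound for 40 hours at 37 °C before reading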); details: qHTS
Procedure, shortened: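 HEK293 cells in complete medium were exposed to compound for 40 hr at 37 °C, then cellular ATP was read by CellTiter-Glo luminescence. Data were normalized to DMSO (basal) and 100 uM tamoxifen (100% inhibition), and AC50 came from Hill fits.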

[7] = Cell Viability - HepG2 (AID 433; calls by dose curve;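 also: potency is read from the fitted curve at half-maximal effect; potency for ATP loss meaning cytotoxicity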); details: qHTS
Procedure, shortened: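 Cytotoxicity read as ATP loss (CellTiter-Glo luminescence) after 40 hr compound exposure of HepG2, 1500 cells/well, 37 °C. AC50 by Hill equation; 0% set by DMSO, 100% inhibition by 100 uM tamoxifen.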

[8] = Cell Viability - MRC5 (AID 434; calls by dose curve;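 also: potency is read from the fitted curve at half-maximal effect; potency reflects cytotoxicity seen as loss of intracellular ATP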); details: MRC5 lung fibroblast viability, qHTS
Procedure, shortened: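 AC50 values come from Hill-equation fits of intracellular ATP loss, measured by CellTiter-Glo luminescence. Normal lung fibroblasts (MRC5) had 40 hr compound treatment at 37 C, normalized between DMSO and 100 uM tamoxifen.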

[9] = Cell Viability - SK-N-SH (AID 435; calls by dose curve; also: potency is read from the fitted curve at half-maximal effect); details: SK-N-SH neuroblastoma cell viability qHTS
Procedure, shortened: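 qHTS cytotoxicity: CellTiter-Glo ATP luminescence after 40 h compound exposure of human neuroblastoma SK-N-SH cells at 37 °C. AC50 derived by Hill-equation fitting, with DMSO as basal and 100 uM tamoxifen as full inhibition.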

[10] = target: Lysosomal acid glucosylceramidase (Homo sapiens) (UniProt P04062); experiment: Glucocerebrosidase-p2 (AID 348; in the data active = potency below about 10 µM; also: potency is read from the fitted curve at half-maximal effect); details: purified GBA, blue fluorogenic substrate, 40 min
Procedure, shortened: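 Normal human glucocerebrosidase (0.2 nM) with blue fluorogenic substrate (80 uM final) in citrate/phosphate pH 5.9 with 10mM sodium taurocholate, 0.01% tween-20; 40 min RT, NaOH/glycine stop; fluorescence Ex 365/Em 440; AC50 from a titration from 0.6 nM upwards.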

Sequence of Lysosomal acid glucosylceramidase (Homo sapiens) (P04062 whole entry, looked up): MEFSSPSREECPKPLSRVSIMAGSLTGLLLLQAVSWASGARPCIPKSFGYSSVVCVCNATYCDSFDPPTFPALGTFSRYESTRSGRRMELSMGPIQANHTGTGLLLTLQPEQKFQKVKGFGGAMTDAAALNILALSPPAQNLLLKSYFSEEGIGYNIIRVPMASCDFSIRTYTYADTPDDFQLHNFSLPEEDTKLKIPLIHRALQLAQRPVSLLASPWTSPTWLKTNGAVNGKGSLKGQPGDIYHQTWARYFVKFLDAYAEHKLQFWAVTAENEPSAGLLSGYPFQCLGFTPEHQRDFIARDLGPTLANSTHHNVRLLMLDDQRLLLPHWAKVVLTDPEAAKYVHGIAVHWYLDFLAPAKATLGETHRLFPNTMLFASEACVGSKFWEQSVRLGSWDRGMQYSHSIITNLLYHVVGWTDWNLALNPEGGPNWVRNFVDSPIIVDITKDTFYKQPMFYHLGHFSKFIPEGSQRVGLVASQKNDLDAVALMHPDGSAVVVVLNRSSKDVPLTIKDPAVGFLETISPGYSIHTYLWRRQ

CC1(C)S[C@@H]2[C@H](NC(=O)[C@@H](NC(=O)N3CCNC3=O)c3ccccc3)C(=O)N2[C@H]1C(=O)O
inactive: outcome [1] | activity change, negative = inhibition ([2]; at 17.2 µM (top of the series)) -13.7% | outcome [3]

IC(I)I
inactive: Potency [4] > 92 µM | Potency [5] > 92 µM | Potency [6] > 92 µM | Potency [7] > 92 µM | Potency [8] > 92 µM | Potency [9] > 92 µM

CC(C)=O
inactive: Potency [4] > 92 µM | Potency [5] > 92 µM | Potency [6] > 92 µM | Potency [7] > 92 µM | Potency [8] > 92 µM | Potency [9] > 92 µM

CCOC(C)=O
inactive: Potency [4] > 92 µM | Potency [5] > 92 µM | Potency [6] > 92 µM | Potency [7] > 92 µM | Potency [8] > 92 µM | Potency [9] > 92 µM

CC1=C2[C@@H]([C@H](C)CC[C@H]2/C=C(\C)C(=O)O)[C@H](O)C1
inactive: Potency [4] > 92 µM | Potency [5] > 92 µM | Potency [6] > 92 µM | Potency [7] > 92 µM | Potency [8] > 92 µM | Potency [9] > 92 µM

O=C1CSC2(CCN(CCCN3c4ccccc4Sc4ccc(Cl)cc43)CC2)N1
inactive: outcome [1] | outcome [3]

O=C(O)CCC(=O)C(=O)O
inactive: Potency [10] > 11.4 µM | outcome [1] | Potency [4] > 92 µM | Potency [5] > 92 µM | Potency [6] > 92 µM | Potency [7] > 92 µM | Potency [8] > 92 µM | Potency [9] > 92 µM | activity change, negative = inhibition ([2]; at 7.69 µM (top of the series)) 15.2% | outcome [3]

CN1Cc2c(N)cccc2C(c2ccccc2)C1 (configuration not stated)
inactive: outcome [1]

CC(Cc1ccc(O)c(O)c1)C(C)Cc1ccc(O)c(O)c1 (configuration not stated)
inactive: outcome [3]

O=S(=O)(O)O
inactive: Potency [4] > 92 µM | Potency [5] > 92 µM | Potency [6] > 92 µM | Potency [7] > 92 µM | Potency [8] > 92 µM | Potency [9] > 92 µM

CC[N+](C)(C)Cc1ccccc1Br
inactive: outcome [1] | activity change, negative = inhibition ([2]; at 17.2 µM (top of the series)) -8.6% | activity change, negative = inhibition ([2]; at 38 µM (top of the series)) -11% | outcome [3]

CCCC(=O)Nc1ncnc2c1ncn2[C@@H]1O[C@@H]2COP(=O)(O)O[C@H]2[C@H]1OC(=O)CCC
inactive: outcome [1] | activity change, negative = inhibition ([2]; at 17.2 µM (top of the series)) -26.8% | outcome [3]

COc1ccc(CCNC[C@H](O)c2ccc(O)cc2)cc1OC
inactive: outcome [1] | activity change, negative = inhibition ([2]; at 38 µM (top of the series)) -28.1% | outcome [3]

CCN(CC)Cc1cc(Nc2ccnc3cc(Cl)ccc23)ccc1O
inactive: outcome [1] | outcome [3]

CN=C(NC#N)Nc1ccc(C2=NNC(=O)C[C@@H]2C)cc1
inactive: outcome [1] | activity change, negative = inhibition ([2]; at 38 µM (top of the series)) -1.21% | outcome [3]
